An excerpt weighted towards active compounds, which were near 4.1% of everything screened.
DAX1 inh-1 = inhibitors of human orphan nuclear receptor DAX1 (NR0B1) | P51843 | HEK293 Gal4-DAX1 luciferase reporter, luminescence | inhibition, % at 6.75 µM | 340,000 compounds, 0.99% hits;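 active = inhibition above the mean over all tested compounds plus 3 SD, cut at about 4.2% in these data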;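 note: 0% = DAX1-transfected cells with DMSO and 100% = empty-vector control cells with DMSO; inhibition shows as a rise in luminescence from relieved DAX1 repression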
Target sequence (P51843 207-470 limits assumed): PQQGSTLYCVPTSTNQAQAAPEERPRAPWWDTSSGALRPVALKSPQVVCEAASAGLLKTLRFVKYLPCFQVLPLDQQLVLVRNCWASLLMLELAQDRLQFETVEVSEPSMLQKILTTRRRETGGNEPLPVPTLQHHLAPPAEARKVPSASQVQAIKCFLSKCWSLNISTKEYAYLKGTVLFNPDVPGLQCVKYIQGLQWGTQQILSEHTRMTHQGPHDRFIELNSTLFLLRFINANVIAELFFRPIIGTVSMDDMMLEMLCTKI
ssDAF-12 act = S. stercoralis DAF-12 activation, primary screen. HEK293 ssDAF-12/GRIP1 lit1-tk-luc reporter, luminescence; % of 3 µM dafachronic acid response. AID 652126. activation, % at 6.8 µM. 370,000 compounds, 1% hits;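 active = activation above the mean over all tested compounds plus 3 SD, cut at about 0.9% in these data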;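 note: 0% = DMSO-only wells and 100% = 3 µM delta7-dafachronic acid wells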
DAX1 inh-2 = inhibitors of DAX1 repression of SF-1 activated StAR promoter; 370,000 compounds, 1.1% hits; HEK293T StAR-luciferase reporter, SF-1/DAX-1 repression relief; AID 652010; inhibition, % at 6.8 µM;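 active = inhibition above the mean over all tested compounds plus 3 SD, cut at about 3.6% in these data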;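 note: 0% = DAX-1 cells with DMSO and 100% = cells lacking DAX-1 with DMSO; higher inhibition means more luminescence from relief of DAX-1 repression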
hgDAF-12 ag = activates the H. glycines DAF-12 receptor ligand-binding domain; 370,000 compounds, 1.8% hits; activation, % at 6.8 µM; HEK293 GAL4-hgDAF12 UAS-luciferase reporter, agonist luminescence; normalized to butyrate control;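 active = activation above a cutoff set at the mean of all screened compounds plus 3 SD, cut at about 10% in these data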;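 note: 0% = DMSO wells and 100% = sodium butyrate wells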
hcDAF12 agonist = H. contortus DAF-12 activation, primary screen. HEK293 hcDAF-12 lit1-tk-luc reporter, luminescence; 0% DMSO, 100% Δ7-dafachronic acid. activation, % at 6.8 µM. 370,000 compounds, 1.4% hits;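 active = activation above the mean of all tested compounds plus 3 SD, cut at about 5.5% in these data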;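 note: 100% = response to 3 µM Δ7-dafachronic acid high control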
* marks the source's active call; other numbers are inactive results; · = no result given.

SMILES | DAX1 inh-1 | ssDAF-12 act | DAX1 inh-2 | hgDAF-12 ag | hcDAF12 agonist
CCCc1ccc(Oc2cc(Cl)nc(N)n2)cc1 | 2.0 | -1.5 | 0.6 | 3.1 | 0.9
O=C(O)c1cc(=O)c2ccccc2[nH]1 | 3.3 | 1.5* | 0.4 | 4.6 | 6.4*
Cc1ccc(NS(=O)(=O)c2ccc(Br)s2)nc1 | 2.4 | 1.3* | 0.3 | -3.0 | -0.7
COc1ccc(CCN2CCCC(CN(C)C(=O)c3cc(C)oc3C)C2)cc1 (stereo not drawn) | 1.3 | 0.8 | 1.6 | 10.7* | 4.4
N#CC(C#N)=C1SC(=Nc2ccccc2)C(=Nc2ccccc2)N1c1ccccc1 | 3.8 | -0.8 | 4.5* | 6.7 | 1.1
Cc1cc2nc(C(C)(C)C)c(Cc3ccsc3)n2c(C)c1Br | · | 0.4 | 4.1* | 1.5 | 2.7
Cn1c(SCc2cccc(Br)c2)nnc1-c1ccccn1 | -0.5 | -1.2 | -0.1 | -2.1 | -3.0
COc1cccc(/C(N)=N/OC(=O)Cc2ccccc2[N+](=O)[O-])c1 | 4.7* | -0.3 | 1.0 | 8.4 | 2.1
O=C(CCSCc1ccccc1)Nc1ccc2c(c1)OCCO2 | 0.9 | -1.0 | 1.5 | 7.0 | 0.5
O=C(CCc1nc2ccccc2c(=O)[nH]1)NNC(=O)COc1ccccc1Cl | 1.1 | -1.4 | 1.4 | -2.5 | -1.6
O=C(OCCN1CCCC12CCC(c1ccccc1)CC2)c1ccccc1 (stereo not drawn) | · | -1.3 | -1.5 | -0.6 | -2.3
CC(=O)Oc1ccc2c(=O)c(Oc3ccccc3[N+](=O)[O-])coc2c1 | -0.4 | -1.5 | -0.9 | -4.4 | -1.1
CC(NC(=O)C12CC3CC(CC(O)(C3)C1)C2)c1ccccc1 (stereo not drawn) | 5.7* | -1.3 | 0.2 | -1.7 | -1.0
Cc1ccc(-n2c(CNc3cccc(Cl)c3)n[nH]c2=S)cc1 | 0.1 | -1.6 | -0.1 | -4.9 | -1.0
CCc1cc2c(=O)c(-c3cnn(-c4ccccc4)c3)c(C)oc2cc1OCC(=O)Nc1ccc(F)c(F)c1 | 0.2 | 1.9* | 0.4 | 1.2 | 0.7
Fc1ccc(-c2ccc3c(n2)CCCN3Cc2ccccn2)cc1 | · | -0.9 | 3.8* | 6.7 | 2.1
Cc1ccc(NC(=O)C2(C)CCCN2C)cc1C (stereo not drawn) | · | -0.7 | -0.3 | -1.6 | -1.3
CCOC(=O)N/N=C/c1c[nH]c2ccccc12 | 4.0 | 0.2 | -0.6 | 6.0 | 6.2*
COc1cc(C(=O)Nc2nc3ccccc3[nH]2)ccc1OC(F)F | 1.3 | -1.3 | 0.0 | 5.2 | -1.8
COc1ccccc1C(=O)N1CCC2CCNC2C1 (stereo not drawn) | · | -0.5 | -0.7 | -1.9 | 2.7
Cn1c(SCc2ccccc2)nnc1-c1ccc(O)cc1 | 1.0 | 0.9* | 0.4 | 6.6 | 0.6
O=C(N/N=C/c1ccccn1)c1cc(-c2ccccc2Cl)n[nH]1 | 1.2 | -1.2 | 0.2 | 0.4 | 0.4
c1ccc(N2CCN(c3nccn4ccnc34)CC2)nc1 | · | 0.6 | 4.0* | 9.7 | 4.7
CN(C)c1ccc(/C=N/NC(=S)NCc2ccco2)cc1 | 0.5 | -0.9 | 0.6 | 2.6 | 2.0
CC1=C(C(=O)OCCc2ccccc2)C(c2ccsc2)NC(=O)N1C (stereo not drawn) | 4.5* | -2.2 | -0.5 | 1.0 | -3.7
SMILES | DAX1 inh-1 | ssDAF-12 act | DAX1 inh-2 | hgDAF-12 ag | hcDAF12 agonist
CC1(C(=O)NS(=O)(=O)C2CC2)CCCN(C(=O)Cc2ccc3ccccc3c2)C1 (stereo not drawn) | · | -0.4 | -0.6 | 0.3 | 0.3
COc1ccc(/C=C/c2nc(-c3ccccc3O)n(-c3ccccc3)n2)cc1 | 0.7 | -1.2 | 0.6 | -1.3 | -0.6
C[C@@H]1[C@H](c2ccccc2)OC(O)([C@H](Cc2ccccc2)NC(=O)OC(C)(C)C)CN1C (stereo partly drawn) | · | -1.6 | · | 2.6 | -1.3
Cc1ccc2nc(-c3ccc(F)cc3)c(Cc3ccsc3)n2c1 | · | 0.5 | 1.6 | 10.4* | 1.8
COc1cccc(-c2cc3nc(C)c(C)c(N4CCN(Cc5ccco5)CC4)n3n2)c1 | · | -1.3 | · | 5.5 | -1.2
COc1cccc2c1nc(C)c1cc(C)oc12 | 0.7 | -0.3 | 0.3 | 6.0 | -0.3
Cc1ccc(CN2CCN(C(=O)/C=C/[C@H]3O[C@@H](n4cc(C)c(=O)[nH]c4=O)C[C@@H]3O)CC2)cc1 | · | -1.6 | -0.9 | 0.9 | 0.3
CC(C)(C)c1cc(C(=O)N2CCc3ccccc3C2)ccn1 | -0.4 | -1.3 | -0.2 | 2.2 | -0.5
O=C1CCC(=O)N1c1ccc(S(=O)(=O)Nc2ccc(Br)cc2)cc1 | -0.6 | -1.0 | 0.2 | -1.9 | -1.1
Cc1ccc(Cc2c(-c3ccc(C)cc3)nc3ccc(Cl)cn23)cc1 | 2.1 | -0.2 | 3.8* | 7.4 | 2.1
COC(=O)C1=C(C)N(Cc2ccc(Br)cc2)C(=S)NC1c1cccc(Br)c1 (stereo not drawn) | · | -1.7 | -2.0 | -1.1 | -1.1
CC(=O)Nc1ccc(OCCC[n+]2ccccc2)cc1 | 2.2 | -1.1 | -0.5 | 1.6 | 1.1
COc1ccnc(CS(=O)c2nc3cc(C(O)(F)F)ccc3[nH]2)c1OC (stereo not drawn) | -0.1 | 0.1 | -0.1 | 2.8 | 6.1*
O=c1c(Cl)c(Nc2cccc(Cl)c2)cnn1-c1nc2ccccc2s1 | 2.6 | -0.3 | 3.3 | 4.4 | 5.9*
CCCCCCS(=O)[C@H]1CS(=O)(=O)C[C@@H]1S(=O)CCCCCC (stereo partly drawn) | -0.7 | -1.8 | -0.5 | 17.0* | -0.9
N#C/C(=C(/O)COc1ccccc1)c1nc2ccccc2s1 | 3.9 | -1.4 | 0.4 | -0.5 | 1.4
CC(=O)Nc1cccc(/C(C)=N/NC(=O)c2ccc(NS(=O)(=O)c3cccs3)cc2)c1 | 0.9 | -1.3 | 1.1 | 2.7 | -0.2
CC(=O)c1ccc(OCc2cc(C(=O)N(C)Cc3ccccn3)no2)cc1 | 0.1 | 1.0* | 4.0* | 9.3 | 4.2
O=C(Nc1nc2ccccc2[nH]1)c1cc(F)cc(F)c1 | 0.7 | 0.7 | 1.6 | 10.4 | 5.6*
C[C@H](O)[C@@H]1C(=O)N2CCc3c([nH]c4c(-c5ccccc5)cccc34)[C@@H]2C[C@@H]1N(C)C(=O)NC1CCCCC1 | · | -1.1 | 0.5 | 2.9 | -1.8
C/C(=N\NC(=O)c1ccc(Cl)cc1)c1ccccn1 | 1.9 | -0.6 | 0.6 | -0.9 | -0.3
O=C(Nc1ccc(C(O)(C(F)(F)F)C(F)(F)F)cc1)c1ccc(F)cc1Cl | · | -1.2 | · | 4.6 | -1.2
COc1ccc(NC(=O)CN(C)C(=O)Cc2ccc(S(=O)(=O)N3CCOCC3)s2)cc1 | -0.2 | -0.7 | 4.4* | -4.7 | 1.6
CC(=O)Nc1ccc(-c2csc(Nc3cccc(C)n3)n2)cc1 | 2.7 | -0.4 | 2.5 | 11.3* | 0.9
COc1ccc(C2=Nc3ccccc3NC(=O)C2N(C(=O)c2cnc(C)cn2)c2ccc(N3CCOCC3)cc2)cc1 (stereo not drawn) | · | -1.1 | 3.7* | 4.9 | 0.4
CC1=C(C(=O)N(C(C)C)C(C)C)CC(CC(=O)NCCc2ccccn2)C(=O)N1CCCN1CCCC1=O (stereo not drawn) | · | -1.6 | -0.3 | 0.7 | -0.8
COC(=O)c1c(NC(C)=O)sc(C(=O)Nc2ccccc2F)c1C | 0.1 | -0.8 | 2.5 | 13.0* | 1.3
COc1cccc(NC(=O)c2ccccc2-c2ccccc2C(=O)O)c1 | 0.0 | -0.8 | 0.7 | 0.5 | 6.0*
Cc1ccc(Cc2c(-c3ccc(Cl)cc3)nc3ccc(Cl)cn23)cc1 | 2.7 | 0.2 | 2.2 | 3.5 | -0.8
